How the values were obtained:
Conditions in all cases: treatment time: 24 h
A549-ACTB-RAB5A [1] = assay: lowest phenotypically active concentration; higher = less potent
Summary of the method: (§1)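 Fifteen reporter lines derived from A549, HepG2 and WPMY1 cells by gene editing, carrying BFP for segmentation plus GFP and RFP/FusionRed markers, were exposed to 0.3, 1, 3 or 9 µM for 24 h in four wells each and imaged live. Live-cell features from each well were normalised to solvent control wells. A well set counted as deviating when ≥3 of 4 wells lay beyond the 95th percentile of control Euclidean distances, and as reproducible when the median replicate Pearson correlation exceeded the 95th percentile of non-replicates. Phenotypic activity was assigned only when both criteria were met.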

A549-GM130-SQSTM1 [2] = assay: as above
Summary of the method: as §1

HepG2-ACTB-RAB5A [3] = assay: as above
Summary of the method: as §1

WPMY1-GM130-SQSTM1 [4] = assay: as above
Summary of the method: as §1

A549-ACTB-RAB5A [5] = assay: phenotypically active (imaging signature differs from DMSO and reproducible) at any of 0.3-9 uM (binary (1 = active, 0 = inactive)); higher = active
Summary of the method: as §1

A549-CANX-COX4 = assay: as above
Summary of the method: as §1

A549-GM130-SQSTM1 [6] = assay: as above
Summary of the method: as §1

A549-TP53BP1-CLTA = assay: as above
Summary of the method: as §1

A549-TUBA1B-RELA = assay: as above
Summary of the method: as §1

HepG2-ACTB-RAB5A [7] = assay: as above
Summary of the method: as §1

HepG2-CANX-COX4 = assay: as above
Summary of the method: as §1

HepG2-GM130-SQSTM1 [8] = assay: as above
Summary of the method: as §1

HepG2-TP53BP1-CLTA = assay: as above
Summary of the method: as §1

HepG2-TUBA1B-RELA = assay: as above
Summary of the method: as §1

WPMY1-ACTB-RAB5A = assay: as above
Summary of the method: as §1

WPMY1-CANX-COX4 = assay: as above
Summary of the method: as §1

WPMY1-GM130-SQSTM1 [9] = assay: as above
Summary of the method: as §1

WPMY1-TP53BP1-CLTA = assay: as above
Summary of the method: as §1

WPMY1-TUBA1B-RELA = assay: as above
Summary of the method: as §1

HepG2-GM130-SQSTM1 [10] = assay: lowest phenotypically active concentration; higher = less potent
Summary of the method: as §1

| SMILES | lowest phenotypically active concentration (A549-ACTB-RAB5A [1]) [µM] | lowest phenotypically active concentration (A549-GM130-SQSTM1 [2]) [µM] | lowest phenotypically active concentration (HepG2-ACTB-RAB5A [3]) [µM] | lowest phenotypically active concentration (WPMY1-GM130-SQSTM1 [4]) [µM] | phenotypically active (A549-ACTB-RAB5A [5]) | phenotypically active (A549-CANX-COX4) | phenotypically active (A549-GM130-SQSTM1 [6]) | phenotypically active (A549-TP53BP1-CLTA) | phenotypically active (A549-TUBA1B-RELA) | phenotypically active (HepG2-ACTB-RAB5A [7]) | phenotypically active (HepG2-CANX-COX4) | phenotypically active (HepG2-GM130-SQSTM1 [8]) | phenotypically active (HepG2-TP53BP1-CLTA) | phenotypically active (HepG2-TUBA1B-RELA) | phenotypically active (WPMY1-ACTB-RAB5A) | phenotypically active (WPMY1-CANX-COX4) | phenotypically active (WPMY1-GM130-SQSTM1 [9]) | phenotypically active (WPMY1-TP53BP1-CLTA) | phenotypically active (WPMY1-TUBA1B-RELA) | lowest phenotypically active concentration (HepG2-GM130-SQSTM1 [10]) [µM] |
| --- | --- | --- | --- | --- | --- | --- | --- | --- | --- | --- | --- | --- | --- | --- | --- | --- | --- | --- | --- | --- |
| CN1C(=O)/C(=C2/Nc3ccccc3/C2=N/O)c2ccc(Br)cc21 | ≤ 0.3 | ≤ 0.3 | ≤ 0.3 | ≤ 0.3 | 1 (active) | 0 (inactive) | 1 (active) | 0 (inactive) | 1 (active) | 1 (active) | 1 (active) | 0 (inactive) | 0 (inactive) | 0 (inactive) | 1 (active) | 1 (active) | 1 (active) | 0 (inactive) | 0 (inactive) |  |
| COCCCC/C(=N/OCCN)c1ccc(C(F)(F)F)cc1 [fluvoxamine] | 9 | 9 |  |  | 1 (active) | 0 (inactive) | 1 (active) | 0 (inactive) | 1 (active) | 0 (inactive) | 0 (inactive) | 0 (inactive) | 1 (active) | 1 (active) | 1 (active) | 0 (inactive) | 0 (inactive) | 0 (inactive) | 0 (inactive) |  |
| CNCCCN1c2ccccc2CCc2ccccc21 [desipramine] | 9 | 3 | 9 | 9 | 1 (active) | 0 (inactive) | 1 (active) | 0 (inactive) | 1 (active) | 1 (active) | 0 (inactive) | 0 (inactive) | 0 (inactive) | 1 (active) | 1 (active) | 0 (inactive) | 1 (active) | 0 (inactive) | 1 (active) |  |
| O=C(Nc1nc2cc(C(F)(F)F)cc(NC3CC3)n2n1)c1cccnc1 | 3 | 3 |  |  | 1 (active) | 0 (inactive) | 1 (active) | 0 (inactive) | 1 (active) | 0 (inactive) | 1 (active) | 0 (inactive) | 1 (active) | 1 (active) | 1 (active) | 1 (active) | 0 (inactive) | 1 (active) | 0 (inactive) |  |
| CNCCCC12CCC(c3ccccc31)c1ccccc12 [maprotiline] | 3 | 3 | 9 | 9 | 1 (active) | 0 (inactive) | 1 (active) | 0 (inactive) | 1 (active) | 1 (active) | 0 (inactive) | 1 (active) | 1 (active) | 1 (active) | 1 (active) | 1 (active) | 1 (active) | 1 (active) | 1 (active) | 9 |
| CCCc1cc(C)n(C)c(=O)c1CN(C)C(=O)c1cc(-c2ccc(N3CCN(C(C)C)CC3)nc2)cc2c1cnn2C(C)C | 3 | 3 | 9 | 3 | 1 (active) | 0 (inactive) | 1 (active) | 0 (inactive) | 1 (active) | 1 (active) | 0 (inactive) | 1 (active) | 1 (active) | 0 (inactive) | 1 (active) | 1 (active) | 1 (active) | 1 (active) | 1 (active) | 3 |
| CN(C)CC(O)Cn1c2ccc(Br)cc2c2cc(Br)ccc21 (centres undefined) [Wiskostatin] | 3 | 1 | 3 | 3 | 1 (active) | 0 (inactive) | 1 (active) | 0 (inactive) | 1 (active) | 1 (active) | 1 (active) | 1 (active) | 1 (active) | 1 (active) | 1 (active) | 1 (active) | 1 (active) | 1 (active) | 1 (active) | 3 |
| CC1=C(/C=C/C(C)=C\C=C\C(C)=C\C(=O)O)C(C)(C)CCC1 [tretinoin] | 3 | 3 | 1 | ≤ 0.3 | 1 (active) | 0 (inactive) | 1 (active) | 0 (inactive) | 1 (active) | 1 (active) | 1 (active) | 1 (active) | 0 (inactive) | 0 (inactive) | 1 (active) | 1 (active) | 1 (active) | 1 (active) | 1 (active) | 9 |
| NC(=O)C(c1ccccc1)(c1ccccc1)[C@@H]1CCN(CCc2ccc3c(c2)CCO3)C1 [darifenacin] | 9 | 9 | 9 | 9 | 1 (active) | 0 (inactive) | 1 (active) | 0 (inactive) | 1 (active) | 1 (active) | 1 (active) | 1 (active) | 1 (active) | 0 (inactive) | 0 (inactive) | 0 (inactive) | 1 (active) | 1 (active) | 0 (inactive) | 9 |
| O=C(NCCN1CCC(n2c(=O)[nH]c3ccccc32)CC1)c1cc2cc(F)ccc2[nH]1 | 9 | 9 | 9 | 9 | 1 (active) | 0 (inactive) | 1 (active) | 0 (inactive) | 1 (active) | 1 (active) | 1 (active) | 1 (active) | 1 (active) | 1 (active) | 1 (active) | 1 (active) | 1 (active) | 1 (active) | 1 (active) | 9 |
| Cc1c(O)cccc1C(=O)N[C@@H](CSc1ccccc1)[C@H](O)CN1C[C@H]2CCCC[C@H]2C[C@H]1C(=O)NC(C)(C)C [nelfinavir] | 9 | 9 | 9 | 3 | 1 (active) | 0 (inactive) | 1 (active) | 0 (inactive) | 1 (active) | 1 (active) | 1 (active) | 1 (active) | 0 (inactive) | 1 (active) | 1 (active) | 1 (active) | 1 (active) | 0 (inactive) | 1 (active) | 9 |
| CC(CN1c2ccccc2Sc2ccccc21)N(C)C (centres undefined) [promethazine] | 9 | 9 | 9 | 9 | 1 (active) | 0 (inactive) | 1 (active) | 0 (inactive) | 1 (active) | 1 (active) | 0 (inactive) | 1 (active) | 1 (active) | 1 (active) | 1 (active) | 0 (inactive) | 1 (active) | 1 (active) | 1 (active) | 9 |
| COc1cc(C(C)=O)ccc1OCCCN1CCC(c2noc3cc(F)ccc23)CC1 [iloperidone] | 3 | 9 |  |  | 1 (active) | 0 (inactive) | 1 (active) | 0 (inactive) | 1 (active) | 0 (inactive) | 0 (inactive) | 0 (inactive) | 0 (inactive) | 0 (inactive) | 0 (inactive) | 0 (inactive) | 0 (inactive) | 0 (inactive) | 0 (inactive) |  |
| O=C1Cc2cc(CCN3CCN(c4nsc5ccccc45)CC3)c(Cl)cc2N1 [ziprasidone] | 9 | 9 | 3 |  | 1 (active) | 0 (inactive) | 1 (active) | 0 (inactive) | 1 (active) | 1 (active) | 0 (inactive) | 1 (active) | 1 (active) | 1 (active) | 0 (inactive) | 0 (inactive) | 0 (inactive) | 0 (inactive) | 0 (inactive) | 3 |
| CCOC(=O)c1c(CSc2ccccc2)n(C)c2cc(Br)c(O)c(CN(C)C)c12 [arbidol] | 9 | 9 | 9 | 9 | 1 (active) | 0 (inactive) | 1 (active) | 0 (inactive) | 1 (active) | 1 (active) | 1 (active) | 1 (active) | 1 (active) | 1 (active) | 0 (inactive) | 0 (inactive) | 1 (active) | 0 (inactive) | 0 (inactive) | 9 |
| CC(CN(C)C)CN1c2ccccc2Sc2ccccc21.CC(CN(C)C)CN1c2ccccc2Sc2ccccc21 (centres undefined) [alimemazine] | 9 | 9 | 9 | ≤ 0.3 | 1 (active) | 0 (inactive) | 1 (active) | 0 (inactive) | 1 (active) | 1 (active) | 0 (inactive) | 1 (active) | 1 (active) | 1 (active) | 1 (active) | 0 (inactive) | 1 (active) | 0 (inactive) | 1 (active) | 9 |
| N#Cc1cccc(-c2c[nH]c3ncnc(N4CCOCC4)c23)c1 | 9 | 9 | 3 |  | 1 (active) | 0 (inactive) | 1 (active) | 0 (inactive) | 1 (active) | 1 (active) | 1 (active) | 1 (active) | 1 (active) | 1 (active) | 1 (active) | 1 (active) | 0 (inactive) | 1 (active) | 0 (inactive) | 3 |
| N#C/C(=C/c1ccc(-c2cc(Cl)ccc2Cl)o1)C(=O)Nc1cccc2ncccc12 | 3 | 9 | 3 |  | 1 (active) | 0 (inactive) | 1 (active) | 0 (inactive) | 1 (active) | 1 (active) | 0 (inactive) | 0 (inactive) | 0 (inactive) | 0 (inactive) | 0 (inactive) | 1 (active) | 0 (inactive) | 0 (inactive) | 0 (inactive) |  |
| O=c1cc(N2CCOCC2)oc2c(-c3cccc4c3sc3ccccc34)cccc12 | 1 | 1 | 1 | 3 | 1 (active) | 0 (inactive) | 1 (active) | 0 (inactive) | 1 (active) | 1 (active) | 1 (active) | 1 (active) | 1 (active) | 1 (active) | 1 (active) | 1 (active) | 1 (active) | 1 (active) | 1 (active) | 1 |
| CN1CCC(CN2c3ccccc3Sc3ccccc32)C1 (centres undefined) [methdilazine] | 9 | 3 | 9 | 3 | 1 (active) | 0 (inactive) | 1 (active) | 0 (inactive) | 1 (active) | 1 (active) | 0 (inactive) | 1 (active) | 1 (active) | 1 (active) | 1 (active) | 1 (active) | 1 (active) | 1 (active) | 1 (active) | 9 |
| CN(C)CCCN1c2ccccc2Sc2ccc(C(F)(F)F)cc21 [triflupromazine] | 3 | 9 | 9 | 9 | 1 (active) | 0 (inactive) | 1 (active) | 0 (inactive) | 1 (active) | 1 (active) | 0 (inactive) | 0 (inactive) | 0 (inactive) | 1 (active) | 1 (active) | 1 (active) | 1 (active) | 0 (inactive) | 1 (active) |  |
